# In the supplement of paper PMC4371806:
# The full ranking holds about 1,600 compounds; the median of “plate-normalized OD600 growth (mean of duplicates)” is about 0.31, and the lowest 2% start at about 0.23. The full list was thinned out, with the lowest values kept by preference.
# System: Escherichia coli BW25113
# Assay: plate-normalized OD600 growth (mean of duplicates) (OD600 (normalized)); higher = more growth (less inhibition)
# Details: 10 µM
# Description: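 E. coli BW25113 in LB (100 µl, 96-well, no shaking) was exposed to 10 µM of each compound (here the ChemBridge subset of a ~30,000-member library) and grown at 37°C for 24 h or 15°C for 48 h, in duplicate. Growth was read as OD600 and the duplicate ODs were normalized across screening plates to correct plate-to-plate variation.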
Structure (SMILES),"plate-normalized OD600 growth (temperature: 15°C, 48 h)","plate-normalized OD600 growth (temperature: 37°C, 24 h)"
COc1ccc(N(C(=O)c2ccc(F)cc2)C2=CC3CCC(C2)N3C)cc1 (configuration not stated),0.247,0.619
Fc1ccccc1OCCCCN1CCCCC1,0.214,0.61
CC(c1ccccc1)N1CCC(=O)C2=C1CCCC2 (configuration not stated),0.241,0.604
O=C(O)c1ccc(S(=O)(=O)c2ccc(O)cc2)cc1,0.247,0.592
NS(=O)(=O)c1ccc(NC(=O)c2ccccc2Cl)cc1,0.24,0.604
COc1cc2c(cc1OC)C(c1cc(OC)c(OC)c(OC)c1)N(C)CC2 (configuration not stated),0.244,0.624
COc1ccc(CN2CCCN(C)CC2)cc1Br,0.229,0.632
COc1ccc(OC)c(Nc2nc(C)c(C(C)=O)s2)c1,0.272,0.646
Cc1ccccc1CN(C)C1CCN(C)CC1,0.256,0.628
CCCc1noc2c1C(=O)CC(C)(C)C2,0.261,0.622
Cc1cccc(NC(=O)COc2ccc(C)c(C)c2)c1,0.237,0.601
Cc1nc(C)c(-c2cc(C)c3c(C)nc(C)nc3n2)c(N)n1,0.252,0.617
CCCN1CCC(NCCc2ccccc2OC)CC1,0.252,0.619
O=C(NCC1CCCO1)c1ccc2c(c1)OCO2 (configuration not stated),0.243,0.615
CN1CCCN(CC2CC3C=CC2C3)CC1 (configuration not stated),0.225,0.656
N#C/C(=C\c1ccc(Br)o1)c1nc(-c2ccccc2)cs1,0.246,0.6
O=S(=O)(c1ccc(Cl)c(Cl)c1)N1CCCCC1,0.252,0.619
CCCC(=O)NC(c1ccccc1)c1ccccc1,0.265,0.637
COc1ccc2nc3c(nc2c1)C(=O)c1ccccc1-3,0.234,0.611
COc1cc(C(=O)n2c(C)nc3ccccc32)cc(OC)c1OC,0.246,0.616
CC1CCC2(CC1)C(C#N)C(=O)NC(=O)C2C#N (configuration not stated),0.244,0.615
CC1CCCC(C)N1C(=O)c1ccc(Br)cc1 (configuration not stated),0.25,0.617
O=C(Nc1nc(/C=C/c2ccccc2)[nH]c(=O)n1)NS(=O)(=O)c1ccccc1Cl,0.249,0.587
CCOc1ccc(Br)cc1/C=C(\C#N)c1nc2ccccc2[nH]1,0.255,0.657

Structure (SMILES),"plate-normalized OD600 growth (temperature: 15°C, 48 h)","plate-normalized OD600 growth (temperature: 37°C, 24 h)"
C=CCSc1nc(O)c(CC)c(=O)n1-c1ccccc1,0.233,0.62
CN1CCCN(Cc2ccc([N+](=O)[O-])o2)CC1,0.258,0.607
Cc1ccc2nc(/C(C#N)=C\c3ccco3)[nH]c2c1,0.242,0.599
O=C(CC1Nc2ccccc2NC1=O)Nc1ccc(Cl)cc1 (configuration not stated),0.215,0.6
O=C(c1ccc(Br)o1)N1CCN(c2ccc([N+](=O)[O-])cc2)CC1,0.262,0.622
c1cc2cn[nH]c2cc1NC1CCCCCC1,0.233,0.604
COc1ccc(Cl)cc1NC(=O)c1ccccc1Br,0.222,0.627
CC(=O)NC(C)(CC(=O)c1ccccc1)c1ccccc1 (configuration not stated),0.227,0.639
Cc1nc(N)nc(OCC(F)(F)C(F)F)c1Br,0.221,0.604
CC(=O)c1sc(N2N=C(c3ccccc3)CC2c2ccccc2)nc1C (configuration not stated),0.254,0.656
CCOc1ccc(C(=O)Nc2ccc(S(=O)(=O)Nc3nccs3)cc2)cc1,0.241,0.613
c1ccc(CCCN2CCOCC2)cc1,0.251,0.615
CC(C)(C)c1ccccc1OCCCCSC#N,0.209,0.619
CCSc1sc(SC#N)cc1SC#N,0.207,0.614
CCN(CC)C(=O)c1ccc([N+](=O)[O-])o1,0.247,0.627
Nc1nc2sc3c(c2cc1C(=O)N1CCOCC1)CCCC3,0.253,0.625
Cc1ccc(N2C(=O)CC(N3CCN(c4ccc([N+](=O)[O-])cc4)CC3)C2=O)c(C)c1 (configuration not stated),0.218,0.612
Cc1cccc(-c2nc(-c3cccnc3)no2)c1,0.244,0.605
NCC(=O)Nc1ccc(Br)cc1,0.227,0.606
CCOc1cc(/C=C(\C#N)c2nc(-c3ccc(OC)cc3)cs2)ccc1O,0.262,0.615
O=[N+]([O-])c1ccc(N2CCN(Cc3ccc(Br)s3)CC2)cc1,0.242,0.58
Clc1ccc(-c2csc(Nc3ccc4c(c3)OCO4)n2)cc1,0.24,0.61
Nc1ccc(Cl)cc1SCC(=O)O,0.242,0.599
Cc1onc(-c2ccccc2Cl)c1C(=O)NCc1ccc2c(c1)OCO2,0.261,0.619

Structure (SMILES),"plate-normalized OD600 growth (temperature: 15°C, 48 h)","plate-normalized OD600 growth (temperature: 37°C, 24 h)"
Cc1cc(C)c(C2C(C#N)=C(N)Oc3n[nH]c(C)c32)c(C)c1 (configuration not stated),0.218,0.621
OC(COc1ccc(C23CC4CC(CC(C4)C2)C3)cc1)CN1CCOCC1 (configuration not stated),0.243,0.592
Cc1n[nH]c(C)c1CCCCOc1ccc(Br)cc1,0.216,0.601
CN(C)/C=C/c1c(C=O)c2cc([N+](=O)[O-])ccc2n1C,0.238,0.596
COc1ccc(Cc2ccc(OC)c(N)c2)cc1N,0.254,0.632
C=CCSc1nc(N)c(C#N)c(CC)c1C#N,0.239,0.605
Cn1c(C=O)nc2cc([N+](=O)[O-])ccc21,0.241,0.625
O=[N+]([O-])c1ccc(N2CCN(Cc3cccs3)CC2)cc1,0.22,0.599
CC1(C)CC(=O)C2=C(C1)Nc1ccccc1NC2c1ccccc1F (configuration not stated),0.25,0.618
O=c1[nH]c2nonc2nc1Nc1ccccc1,0.245,0.603
COc1ccc(NC(=O)c2ccccc2OC)cc1OC,0.248,0.615
O=C(Nc1ccc(F)cc1F)c1cccc(Br)c1,0.259,0.605
O=C(Nc1ccc(Cl)cc1)c1ccccc1Br,0.264,0.633
C=CCNc1nc(-c2ccncc2)cs1,0.236,0.589
CC(=O)c1ccc(OCCOc2ccc(C(C)=O)cc2)cc1,0.248,0.607
CCC1CCC(NCc2cccc(OC)c2OC)CC1 (configuration not stated),0.253,0.603
COc1ccc(Nc2nc(-c3ccc(F)cc3F)cs2)cc1,0.251,0.633
Cc1cc(NO)nc(-c2ccc(Br)cc2)n1,0.221,0.622
N#CC1=C(SCC(=O)Nc2ccc(Br)cc2)NC(=O)C(C#N)C12CCCCC2 (configuration not stated),0.257,0.604
COc1ccc(-c2csc(N)n2)cc1Br,0.26,0.647
CSc1nc2sc3c(c2c(=O)n1C)CCCC3,0.246,0.618
O=C1CCCc2occ(-c3ccc([N+](=O)[O-])cc3)c21,0.253,0.634
CCOc1ccccc1N1CCN(C(=O)c2ccccc2C)CC1,0.287,0.646
